38 compounds from PubChem BioAssay (Tox21) can be followed below.

SMILES strings stand for the structures. Where “and” joins values, the source holds several entries; their conditions need not be identical. Equal values may be shown once. Inconclusive results are not listed. Where a call stands in place of a potency, no number is given. Where a structure was tested more than once in an assay, its records may differ in their call. Calls of active or inactive are those of the source. Unless noted, calls follow the shape of the dose curve; as a rule, active = well fitted curve in the direction sought with a large enough effect in the repeat runs; inconclusive = weak or mixed curves; inactive = no such curve, though single readings can be large; an effect the other way counts as inactive or inconclusive.
Potency is read from the fitted curve at half-maximal effect.

The first experiment is described as follows: qHTS assay to identify small molecule antagonists of the progesterone receptor (PR) signaling pathway - cell viability counter screen (AID 1346798). Also: nearly all actives have a fitted effect of over 50% in size. Conditions: PR-UAS-bla HEK293T viability, CellTiter-Glo luminescence, 16 h; series mostly up to 92.4 µM. In short, it runs like this: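 PR-UAS-bla HEK293T cells in medium with 2% charcoal-stripped FBS were treated with compounds plus R5020 for 16 hr at 37C. Cell viability was then read by CellTiter-Glo luminescence after 30 min at room temperature in the same wells.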
Background: In qHTS, concentration-response curves come from the screen itself.
Regarding `ClCC(Cl)CCl`, the Potency result is “inactive”.

With `CC[n+]1c(-c2ccccc2)c2cc(N)ccc2c2ccc(N)cc21`, the Potency was 5.31 µM (active).

For the compound `O=[N+]([O-])c1ccc(Cl)c([N+](=O)[O-])c1`, the Potency is 31.1 µM (active) and 27.3 µM (active).

On to `CCCCSP(=O)(SCCCC)SCCCC`, for which the Potency result was “inactive”.

Regarding `O=[N+]([O-])c1ccc(Nc2ccccc2)cc1`, the Potency result is “inactive”.

On to `C[N+](C)(C)CC(=O)[O-]`, for which the Potency entry was “inactive”.

Consider `CCCCOCCOC(C)=O`, for which the Potency result was “inactive”.

For `CC(C)(O)C#N`, the Potency result was “inactive”.

Consider `c1ccc(C2CO2)cc1` (stereo not given), for which the Potency result was “inactive”.

As for `O=C(O)CF`, the Potency result was “inactive”.

Take `CC1(C)Cc2cccc(O)c2O1`: the Potency entry was “inactive”.

Consider `NC(=O)CN1CCCC1=O`, for which the Potency entry is “inactive”.

For `Clc1cccc(C(Cl)(Cl)Cl)n1`, the Potency result was “inactive”.

As to `Clc1cccc(Cl)c1`, the Potency result is “inactive”.

Consider `COP(=S)(OC)SCn1nnc2ccccc2c1=O`, for which the Potency entry was “inactive”.

For the compound `Clc1ccc(C(Cl)(Cl)Cl)cc1`, the Potency entry was “inactive”.

Turning to `CC1CC(=O)O1` (stereo not given), the Potency result was “inactive”.

As for `O=S(=O)(O)C(F)(F)C(F)(F)C(F)(F)C(F)(F)C(F)(F)C(F)(F)C(F)(F)C(F)(F)F`, the Potency was 29.2 µM (active) and 19.3 µM (active).

Turning to `COc1ccc(O)c(C(C)(C)C)c1`, the Potency entry was “inactive”.

On to `CCCCCCCC[N+](C)(CCCCCCCC)CCCCCCCC`, for which the Potency is 30.6 µM (active).

Take `Nc1ccc2ccccc2c1`: the Potency entry was “inactive”.

As to `COP(=O)(NC(C)=O)SC` (stereo not given), the Potency result was “inactive”.

As for `CCOP(=O)(O)OCC` (tested in a mixture with another compound), the Potency entry is “inactive”.

On to `CCC[CH2][Sn]([Cl])([Cl])[CH2]CCC`, for which the Potency is 1.1 µM (active) and 1.37 µM (active).

Take `Cl`: the Potency result is “inactive”.

Consider `CC(C)(O)C(=O)Nc1ccc([N+](=O)[O-])c(C(F)(F)F)c1`, for which the Potency result is “inactive”.

`C[C@]12CCC(=O)C=C1CC[C@@H]1[C@@H]2CC[C@@]2(C)[C@H]1CC[C@]2(C)O`: the Potency result was “inactive”.

Consider `NN=C(N)N`, for which the Potency result was “inactive”.

On to `CCOP(=S)(OCC)SCSC(C)(C)C`, for which the Potency was 48.6 µM (active).

Regarding `O=P(OCCCl)(OCCCl)OCCCl`, the Potency entry was “inactive”.

As to `CC1=C(C(=O)Nc2ccccc2)SCCO1`, the Potency entry is “inactive”.

With `O=NN1CCOCC1`, the Potency result was “inactive”.

With `CNC(=S)S`, the Potency result is “inactive”.

Take `C[N+](C)(C)C`: the Potency result is “inactive”.

As to `CCCCOCC1CO1` (stereo not given), the Potency entry was “inactive”.

`CCCCC(C#N)(Cn1cncn1)c1ccc(Cl)cc1` (stereo not given): the Potency entry was “inactive”.

A short description of the next experiment: qHTS assay to identify small molecule agonists of the progesterone receptor (PR) signaling pathway - cell viability counter screen (AID 1346799; calls by dose curve; also: nearly all actives have a fitted effect of over 45% in size). Conditions: PR-UAS-bla HEK293T viability, CellTiter-Glo luminescence, 16 h; series mostly up to 92.4 µM. In short, it runs like this:
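PR-UAS-bla HEK293T cells, 3,000 per well in medium with 2% charcoal-stripped FBS, were preincubated 6 hr at 37C, then exposed to compounds for 16 hr; viability was read as CellTiter-Glo luminescence after 30 min at room temperature.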
As for `ClCC(Cl)CCl`, the Potency entry is “inactive”.

`N#Cc1nn(-c2c(Cl)cc(C(F)(F)F)cc2Cl)c(N)c1S(=O)C(F)(F)F` (stereo not given): the Potency result was “inactive”.

Take `CC[n+]1c(-c2ccccc2)c2cc(N)ccc2c2ccc(N)cc21`: the Potency was 3.76 µM (active).

As to `O=[N+]([O-])c1ccc(Cl)c([N+](=O)[O-])c1`, the Potency was 27.7 µM (active) and 27.3 µM (active).

Take `CCCCSP(=O)(SCCCC)SCCCC`: the Potency result was “inactive”.

For the compound `C[N+](C)(C)CC(=O)[O-]`, the Potency entry was “inactive”.

For `CCCCOCCOC(C)=O`, the Potency result was “inactive”.

Regarding `CC(C)(O)C#N`, the Potency result was “inactive”.

For `c1ccc(C2CO2)cc1` (stereo not given), the Potency result was “inactive”.

In the case of `O=C(O)CF`, the Potency result is “inactive”.

As for `CC1(C)Cc2cccc(O)c2O1`, the Potency result was “inactive”.

On to `NC(=O)CN1CCCC1=O`, for which the Potency result was “inactive”.

`Clc1cccc(C(Cl)(Cl)Cl)n1`: the Potency entry was “inactive”.

For `Clc1cccc(Cl)c1`, the Potency entry was “inactive”.

Turning to `COP(=S)(OC)SCn1nnc2ccccc2c1=O`, the Potency entry was “inactive”.

In the case of `Clc1ccc(C(Cl)(Cl)Cl)cc1`, the Potency result was “inactive”.

For `CC1CC(=O)O1` (stereo not given), the Potency entry was “inactive”.

Take `O=S(=O)(O)C(F)(F)C(F)(F)C(F)(F)C(F)(F)C(F)(F)C(F)(F)C(F)(F)C(F)(F)F`: the Potency is 41.2 µM (active) and inactive and 17.2 µM (active).

`COc1ccc(O)c(C(C)(C)C)c1`: the Potency result is “inactive”.

Regarding `Nc1ccc2ccccc2c1`, the Potency result was “inactive”.

`COP(=O)(NC(C)=O)SC` (stereo not given): the Potency result is “inactive”.

Regarding `CCOP(=O)(O)OCC` (tested in a mixture with another compound), the Potency result was “inactive”.

Consider `CCC[CH2][Sn]([Cl])([Cl])[CH2]CCC`, for which the Potency is 1.1 µM (active) and 1.37 µM (active).

Consider `Cl`, for which the Potency result was “inactive”.

For `NN=C(N)N`, the Potency result was “inactive”.

With `CCOP(=S)(OCC)SCSC(C)(C)C`, the Potency entry was “inactive”.

Consider `O=P(OCCCl)(OCCCl)OCCCl`, for which the Potency entry is “inactive”.

With `CC1=C(C(=O)Nc2ccccc2)SCCO1`, the Potency result was “inactive”.

Regarding `O=NN1CCOCC1`, the Potency entry is “inactive”.

Consider `CNC(=S)S`, for which the Potency result is “inactive”.

On to `C[N+](C)(C)C`, for which the Potency entry was “inactive”.

Turning to `CCCCOCC1CO1` (stereo not given), the Potency result was “inactive”.

Regarding `CCCCC(C#N)(Cn1cncn1)c1ccc(Cl)cc1` (stereo not given), the Potency entry was “inactive”.

A short description of a further experiment: qHTS assay to identify small molecule antagonists of the TGF-beta/Smad signaling pathway - cell viability counter screen (AID 1346824). Also: nearly all actives have a fitted effect of over 50% in size. As to conditions: SBE-bla HEK293T viability, CellTiter-Glo luminescence; series mostly up to 76.8 µM. In short, it runs like this: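 Cytotoxicity counter-screen run in the same wells as the beta-lactamase Smad reporter read: CellTiter-Glo luminescence after 30 min at room temperature. HEK 293T SBE-bla cells had 5 hr compound exposure at 37 C with TGF-beta1 (0.25 ng/mL stock).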
Consider `ClCC(Cl)CCl`, for which the Potency entry is “inactive”.

For `N#Cc1nn(-c2c(Cl)cc(C(F)(F)F)cc2Cl)c(N)c1S(=O)C(F)(F)F` (stereo not given), the Potency result was “inactive”.

Take `CCCCSP(=O)(SCCCC)SCCCC`: the Potency entry was “inactive”.

Consider `O=[N+]([O-])c1ccc(Nc2ccccc2)cc1`, for which the Potency entry was “inactive”.

Take `C[N+](C)(C)CC(=O)[O-]`: the Potency result was “inactive”.

`CC(C)(O)C#N`: the Potency entry is “inactive”.

Take `c1ccc(C2CO2)cc1` (stereo not given): the Potency result was “inactive”.

As to `O=C(O)CF`, the Potency entry is “inactive”.

On to `CC1(C)Cc2cccc(O)c2O1`, for which the Potency entry was “inactive”.

For `NC(=O)CN1CCCC1=O`, the Potency entry is “inactive”.

Regarding `Clc1cccc(C(Cl)(Cl)Cl)n1`, the Potency result was “inactive”.

For `COc1ccc(O)c(C(C)(C)C)c1`, the Potency result was “inactive”.

For the compound `CCCCCCCC[N+](C)(CCCCCCCC)CCCCCCCC`, the Potency is 15.5 µM (active) and 49 µM (active).

Turning to `Nc1ccc2ccccc2c1`, the Potency result is “inactive”.

For `COP(=O)(NC(C)=O)SC` (stereo not given), the Potency entry is “inactive”.

Take `CCC[CH2][Sn]([Cl])([Cl])[CH2]CCC`: the Potency is 8.82 µM (active) and 13.8 µM (active).

As to `Cl`, the Potency entry was “inactive”.

As for `CC(C)(O)C(=O)Nc1ccc([N+](=O)[O-])c(C(F)(F)F)c1`, the Potency entry is “inactive”.

In the case of `C[C@]12CCC(=O)C=C1CC[C@@H]1[C@@H]2CC[C@@]2(C)[C@H]1CC[C@]2(C)O`, the Potency entry was “inactive”.

Regarding `NN=C(N)N`, the Potency result is “inactive”.

As to `O=P(OCCCl)(OCCCl)OCCCl`, the Potency result was “inactive”.

`CC1=C(C(=O)Nc2ccccc2)SCCO1`: the Potency result was “inactive”.

`O=NN1CCOCC1`: the Potency result is “inactive”.

On to `CNC(=S)S`, for which the Potency result was “inactive”.

As for `CC(C)Nc1ccc(Nc2ccccc2)cc1`, the Potency result was “inactive”.

For `C[N+](C)(C)C`, the Potency result is “inactive”.
